For 18 molecules, Potency and activity change, negative = cytotoxicity results are on record in PubChem BioAssay (NCATS).

Inconclusive results are not listed. A number with no mark means an inactive call. Active and inactive are the calls of the source. Calls come from the whole dose curve; as a rule, active = well fitted curve in the direction sought with a large enough effect; inconclusive = small, poorly fitted or top-dose-only effect, or another doubt; inactive = no such curve, though single readings can be large; an effect the other way counts as inactive or inconclusive.

The subject of assay [1] is MKL-2. Put plainly: qHTS assay to identify novel small-molecules to repurpose for Merkel cell carcinoma treatment (AID 1296009). Note: nearly all actives have a fitted effect of over 60% in size. The settings on record: MCC and control cell lines, CellTiter-Glo viability, 72 h; series mostly up to 46 µM. The procedure, abridged:
(§1)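 Dose-response viability screen; 72 hr exposure at 37 degree celsius; CellTiter-Glo added, 10 min room temperature, luminescence read; RLUs scaled between no-cell and DMSO wells.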

The subject of assay [2] is UISO. Described as above. Conditions: MCC and control cell lines, CellTiter-Glo viability, 72 h; series mostly up to 46 µM. The procedure, abridged: as §1
Assay [3] has as its system WaGa. The description is as above. Conditions: MCC and control cell lines, CellTiter-Glo viability, 72 h; series mostly up to 46 µM. The procedure, abridged: as §1
In assay [4] the test system is C33A. Put plainly: Primary qHTS to identify gynecologic anti-cancer compounds using libraries of approved drugs and bioactive compounds (AID 1345084). Note: nearly all actives have a fitted effect of over 55% in size. The settings on record: Gynecologic cancer cell panel viability, ATPlite luminescence, 48 h; series mostly up to 57.5 µM. The procedure, abridged: (§2)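 Cells, 1,000 per well, were allowed to settle for 16 h at 37 C before compound addition. Five concentrations were tested for 48 h, and viability was read by ATPlite luminescence after 15 min at room temperature.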

In assay [5] the test system is CASKI. The assay is described as above. Conditions: Gynecologic cancer cell panel viability, ATPlite luminescence, 48 h; series mostly up to 57.5 µM. Summed up:
as §2

The test system of assay [6] is Es-2. Described as above. Conditions: Gynecologic cancer cell panel viability, ATPlite luminescence, 48 h; series mostly up to 57.5 µM. Summed up: as §2
For assay [7], the system named is HeLa. Described as above. Conditions: Gynecologic cancer cell panel viability, ATPlite luminescence, 48 h; series mostly up to 57.5 µM. The procedure, abridged: as §2
For assay [8], the system named is Hek293T. The assay is described as above. Conditions: Gynecologic cancer cell panel viability, ATPlite luminescence, 48 h, control line for the selectivity index; series mostly up to 57.5 µM. Summed up:
as §2

In assay [9] the test system is CAOV3. Described as above. The settings on record: Gynecologic cancer cell panel viability, ATPlite luminescence, 48 h; series mostly up to 57.5 µM. The procedure, abridged: as §2
% is set by controls: 0 for no effect and ±100 for the full control effect; potency is the fitted concentration of half-maximal effect.

Turning to `CCOc1ccc(NC(=O)CC(C)O)cc1` (stereo unspecified), the Potency entry in assay [1], in [2], in [3], in assay [4], in assay [5] and in assay [6] was “inactive” each time. Also, the Potency entry in assay [7] and in assay [8] was “inactive” throughout.
Consider `Cc1cccn2c(=O)c(-c3nnn[nH]3)cnc12`, for which the Potency result in assay [1], in assay [2], in [3], in assay [4], in assay [5] and in [6] was “inactive” each time. The Potency result in [7] is “inactive”.
For `CCCCOc1ccc(OCCCN2CCOCC2)cc1`, the Potency result in assay [1], in [2], in [3], in assay [4], in [5] and in assay [6] was “inactive” in each case. In addition, the Potency result in assay [7] and in [8] was “inactive” throughout.
Take `CC(=O)OCC(=O)[C@@]12N=C(C)O[C@@H]1C[C@H]1[C@@H]3CCC4=CC(=O)C=C[C@]4(C)[C@H]3[C@@H](O)C[C@@]12C`: the Potency entry in assay [1], in assay [2], in assay [3], in [4], in assay [9] and in assay [5] was “inactive” in each case. The Potency result in assay [6], in assay [7] and in assay [8] was “inactive” each time.
Take `NCCC(O)(P(=O)(O)O)P(=O)(O)O`: the Potency result in assay [1], in assay [2], in assay [3], in [4], in assay [9] and in [5] was “inactive” in each case. Further, the Potency result in assay [6], in [7] and in assay [8] was “inactive” in each case.
As to `CNCC[C@@H](Oc1ccccc1C)c1ccccc1`, the Potency result in [1], in [2], in assay [3], in [4], in assay [9] and in [5] was “inactive” throughout. The Potency result in [7] and in assay [8] was “inactive” each time.
`COc1cccc2c1C(=O)c1c(O)c3c(c(O)c1C2=O)C[C@@](O)(C(C)=O)C[C@@H]3O[C@H]1C[C@H](N)[C@H](O)[C@H](C)O1`: the Potency in assay [1] was 10.6 nM (active); in assay [2], 211 nM (active); in assay [3] it was 23.7 nM (active); in assay [4] it was 631 nM (active); in assay [5], 708 nM (active); in assay [6], 708 nM (active). The Potency in assay [7] is 4470 nM (active).
For `CCn1cc(C(=O)O)c(=O)c2cnc(N3CCCC3)nc21`, the activity change, negative = cytotoxicity was 14.9% [at 9.22 µM] in assay [1]; 12.1% [at 9.22 µM] in assay [2]; 0.34% [at 9.22 µM] in [3]; -2.2% [at 11.6 µM] in [4]; 15.2% [at 11.6 µM] in assay [5]; 0.873% [at 11.6 µM] in [6]. For the same molecule, the activity change, negative = cytotoxicity in assay [7] is -17.6% [at 11.6 µM]; in assay [8], 1.62% [at 11.6 µM].
Take `Cc1c(F)c(N2CCNC(C)C2)cc2c1c(=O)c(C(=O)O)cn2C1CC1` (stereo unspecified): the Potency entry in assay [1], in assay [2], in [3], in assay [4], in assay [9] and in assay [5] was “inactive” each time. The Potency result in assay [6], in [7] and in assay [8] was “inactive” each time.
Regarding `COc1cc(/C=C/C(=O)O[C@H]2CC[C@]34C[C@]35CC[C@]3(C)[C@@H]([C@H](C)CCC=C(C)C)CC[C@@]3(C)[C@@H]5CC[C@H]4C2(C)C)ccc1O`, the Potency result in [1], in assay [2], in assay [3], in assay [4], in [5] and in assay [6] was “inactive” in each case. Besides, the Potency entry in [7] and in assay [8] was “inactive” in each case.
Consider `O=C(N/N=C/c1ccccc1O)c1ccncc1`, for which the Potency in [1] was 750 nM (active); in [2], 750 nM (active); in assay [3], 2660 nM (active). The Potency entry in [4], in [9], in [7] and in assay [8] was “inactive” each time.
On to `C#C[C@]1(O)CC[C@H]2[C@@H]3CCC4=CC(=O)CC[C@@H]4[C@H]3CC[C@@]21C`, for which the Potency result in assay [1], in assay [2], in assay [3], in assay [4], in [9] and in [5] was “inactive” throughout. Besides, the Potency entry in assay [6] and in assay [8] was “inactive” each time. In assay [7], the Potency is 3550 nM (active).
On to `OC(CCN1CCCCC1)(c1ccccc1)c1ccccc1`, for which the Potency entry in assay [1], in [2], in assay [3], in assay [4], in assay [5] and in assay [6] was “inactive” in each case. The Potency result in assay [7] and in assay [8] was “inactive” in each case.
On to `NC(=NCCCCCCN=C(N)/N=C(\N)Nc1ccc(Cl)cc1)/N=C(\N)Nc1ccc(Cl)cc1`, for which the Potency in assay [1] is 2990 nM (active); in assay [2], 9440 nM (active); in [3], 8410 nM (active). Also, the Potency result in assay [5] and in [6] was “inactive” in each case.
`CCCCCCCCCCCCCCCC[N+](C)(C)CC`: the Potency is 47.3 nM (active) in assay [1]; 668 nM (active) in assay [2]; 119 nM (active) in assay [3]; 8910 nM (active) in [5]; 28200 nM (active) in assay [6]; 28200 nM (active) in assay [7].
As for `COC1=CC(=O)C[C@@H](C)[C@]12Oc1c(Cl)c(OC)cc(OC)c1C2=O`, the Potency result in assay [1], in assay [4], in [9], in assay [5], in assay [6] and in assay [7] was “inactive” in each case. Further, the Potency result in assay [8] was “inactive”.
Take `CCCSS/C(CCO)=C(\C)N(C=O)Cc1cnc(C)nc1N`: the Potency was 6680 nM (active) in assay [1] and 29900 nM (active) in assay [2]. Also, the Potency result in assay [4], in assay [9], in [5], in assay [7] and in [8] was “inactive” each time.
Consider `CN(C)C(=S)SC(=S)N(C)C`, for which the Potency in assay [1] is 3350 nM (active); in assay [2], 1190 nM (active); in assay [4], 15800 nM (active). For the same molecule, the Potency result in assay [5], in [6] and in [7] was “inactive” throughout.
